Mtb bLac sens – beta-lactam sensitization of Mtb H37Rv | M. tuberculosis H37Rv growth with meropenem, percent inhibition | inhibition, % at 25 µM | hit rate 0.27% among 330,000 | AID 434955; call rule not given here;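 further: growth measured after seven days incubation then overnight dye step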
SSB-PriA inh – blocks PriA binding to SSB C-terminal tail; AlphaScreen SSBct-PriA binding, biotinylated peptide; inhibition, % at 33 µM; hit rate 0.6% among 430,000; in the data active means inhibition mostly above about 37%, no sharp cut-off; inactive means mostly below about 20%
Mtb UGM inh – Mtb UDP-galactopyranose mutase inhibition. P9WIQ1. purified UGM, fluorescence polarization probe displacement. inhibition, % at 10 µM. hit rate 0.06% among 320,000. AID 504406; in the data active means inhibition above about 10%, passing the limit was not always enough
GDH-TPI counter – counter-screen for M. tuberculosis FBA inhibitors: GDH-TPI coupled enzymes | GDH-TPI coupled enzyme counterscreen, NADH absorbance | inhibition, % at 4.8 µM | hit rate 1.2% among 360,000; in the data active means inhibition above about 30%
FBA Mtb inh – inhibits M. tuberculosis FBA enzyme. P9WQA3. purified M. tuberculosis FBA, fluorescence read-out. inhibition, % at 1 µM. hit rate 2.3% among 360,000. AID 588726; in the data active means inhibition above about 27%
Rv3671c inh – inhibitors of M. tuberculosis serine protease Rv3671c; P9WHR9; inhibition, % at 5.96 µM; hit rate 0.048% among 320,000; AID 2606; in the data active means inhibition above about 38%;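 further: extracellular domain of Rv3671c used as enzyme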
Target sequence (P9WHR9 whole entry, looked up, the tested form may be a part): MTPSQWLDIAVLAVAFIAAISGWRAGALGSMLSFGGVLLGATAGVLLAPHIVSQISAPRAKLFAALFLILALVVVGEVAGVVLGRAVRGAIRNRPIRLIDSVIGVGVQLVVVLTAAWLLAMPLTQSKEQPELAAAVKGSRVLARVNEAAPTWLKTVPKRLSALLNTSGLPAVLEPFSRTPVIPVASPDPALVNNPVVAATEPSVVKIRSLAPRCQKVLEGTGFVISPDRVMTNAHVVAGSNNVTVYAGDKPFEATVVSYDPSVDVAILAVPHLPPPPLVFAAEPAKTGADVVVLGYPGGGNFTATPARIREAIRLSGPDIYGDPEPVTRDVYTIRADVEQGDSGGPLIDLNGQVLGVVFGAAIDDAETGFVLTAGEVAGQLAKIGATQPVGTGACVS
Hits are given with their value; - = inactive; . = no result given; + = active, no number; ! = not confirmed by another sample. Shown are actives, neighbours in structure and some others; about 3.2% of the full set was active somewhere.

SMILES | Mtb bLac sens | SSB-PriA inh | Mtb UGM inh | GDH-TPI counter | FBA Mtb inh | Rv3671c inh
COc1ccc2sc(-c3ccc(SC)cc3)c(C#CCO)c2c1 | - | - | - | - | - | -
Cc1ccc(-n2nc(-c3ccc(N)cc3)cc2N)cc1 | - | - | - | - | - | -
c1ccc(-c2cn(C[C@H]3CC[C@@H]([C@@H]4CC[C@H](Cn5cc(-c6ccccc6)nn5)O4)O3)nn2)cc1 | - | - | - | - | - | -
COc1ccc(NC(=O)CN2CCN(c3nccn3-c3ccc(C)cc3)CC2)cc1OC | . | 37 | . | . | . | .
O=c1c2oc3ccccc3c2[nH]c(=S)n1-c1ccc(F)cc1 | - | - | - | 33 | - | -
CN(C)CCCN(C(=O)c1cc2cc([N+](=O)[O-])ccc2s1)c1nc2cc3c(cc2s1)OCCO3 | - | 46! | - | - | - | -
CNC(=O)N(O)C1N(/N=C/c2ccccc2O)C(=S)SC1(C)C (centres undefined) | - | . | - | 36 | - | -
COc1ccc(NC(=O)CC(NCc2ccccn2)C(=O)O)cc1 (centres undefined) | - | - | - | - | - | -
O=C(c1ccc([N+](=O)[O-])o1)N1CCN(Cc2nc(-c3ccc(F)cc3)cs2)CC1 | . | 11 | . | . | . | .
CC1CC(=Cc2ccc([N+](=O)[O-])cc2)C(=O)O1 (centres undefined) | . | - | . | 31 | - | .
Cc1cc(C)c(S(=O)(=O)c2ccccc2)c(=O)[nH]1 | - | - | - | - | - | -
O=C(Nc1cccnc1)c1cc(-n2cccn2)ccn1 | . | - | . | . | . | .
CC(=O)c1ccc(N2CCN(C(=O)c3ccc4c(=O)n(-c5ccccc5)c(=O)[nH]c4c3)CC2)cc1 | - | - | - | 35.3 | - | -
O=C(O)c1ccc(/C=C2\SC(=S)N(Nc3ccccc3)C2=O)cc1 | - | - | - | 34 | - | -
COC(=O)c1cc2c(C)nn(-c3ccccc3)c2s1 | - | - | - | - | 35 | -
O=c1[nH]cnc2sc3c(c12)CN(Cc1ccccc1)CC3 | - | - | - | - | 52.2 | -
CCOC(=O)CC(C)=NNc1ccc([N+](=O)[O-])cc1[N+](=O)[O-] | . | 47 | . | . | . | .
CC1CCN(C(=O)CN2C(=O)c3ccccc3C2=O)CC1 | . | - | . | . | . | .
O=C(Cc1ccc(Cl)cc1)NN=Cc1c(Cl)cccc1Cl | . | - | . | . | . | .
Cn1c(=O)c2cc(NC(=O)NCCc3ccccc3)ccc2n1Cc1ccccc1 | . | . | . | - | 127.2 | .
O=C(O)c1ccc(-c2ccccc2)[nH]1 | - | - | - | - | - | -
O=c1[nH]c2ccc(Cl)cc2c(O)c1-c1ccccc1 | - | - | - | - | 34 | -
CCN(CC)c1ccc(/C=N/NC(=O)CNC(=O)/C=C/c2ccco2)cc1 | - | . | - | 43.6 | - | -
Brc1ccc2c(c1)OCCSCCOCCSCCO2 | . | 43.0 | . | . | . | .
CCOc1cccc(C(=O)Nc2nnc(-c3ccco3)s2)c1 | - | - | - | 36.8 | - | -
SMILES | Mtb bLac sens | SSB-PriA inh | Mtb UGM inh | GDH-TPI counter | FBA Mtb inh | Rv3671c inh
CCN(CC)CCN(C(=O)c1cc2ccccc2cc1OC)c1nc2ccc(OC)cc2s1 | - | 44.7 | - | - | - | -
COC(=O)CSc1nnc(CNC(=O)c2cccc(F)c2)n1-c1ccccc1OC | . | - | . | . | . | .
COc1cc(OC)c2c(=O)cc(-c3ccccc3)oc2c1 | - | - | - | - | - | -
CNC(=O)N(O)C1N(/N=C/c2ccccc2F)C(=S)SC1(C)C (centres undefined) | - | . | - | - | - | -
CN(C)S(=O)(=O)c1cccc(-c2cn3cccnc3n2)c1 | - | - | - | - | 173 | -
O=c1[nH]c(Nc2ccccn2)cc2ccccc12 | - | - | - | - | 132 | -
O=C(Nc1ccncc1)c1ccc(S(=O)(=O)NCc2ccco2)o1 | . | - | . | . | . | .
NC(=O)NC(=O)CC1S/C(=N/N=C2\CSC(=O)N2)NC1=O (centres undefined) | - | . | - | - | - | -
CCc1cccc2sc(N3CCN(C(=O)C4CCCN4S(=O)(=O)c4ccc(Cl)s4)CC3)nc12 (centres undefined) | . | - | . | . | . | .
CCOc1ccc(-c2cc(C(=O)O)c3ccccc3n2)cc1 | - | - | - | - | + | -
CC(=O)Nc1ccc(S(=O)(=O)N2CCN(c3cc(-c4ccccc4)ncn3)CC2)cc1 | . | - | . | . | . | .
Cc1cc(=O)[nH]c(NN=CCCc2ccccc2)n1 | . | - | . | . | . | .
COc1ccc2c(c1)c1ncn(CC3CCCO3)c(=O)c1n2C (centres undefined) | - | - | - | - | + | -
CC(C)N1CCN(C(=O)c2ccccc2C(=O)O)CC1 | . | - | . | . | . | .
Cc1cccc(CN2c3ccccc3C(=O)/C(=C\Nc3ccc(S(N)(=O)=O)cc3)S2(=O)=O)c1 | . | - | . | . | . | .
COc1ccc(/C=N/NC(=O)Cc2ccc(Cl)cc2)cc1OC | - | . | - | - | - | -
CC(C)Sc1nc(N)c2c3c(sc2n1)CN(C)CC3 | - | - | - | - | - | -
Cc1ccccc1-c1ccc(N2CCC(C(=O)N3CCc4ccccc4C3)CC2)nn1 | . | - | . | . | . | .
O=C(CCC(=O)N1CCCSC[C@@H]1CN1CCCC1)c1ccc(Cl)cc1 | . | - | . | . | . | .
